{"source": "PubChem BioAssay AID1159580", "about": "(chemical genetic matrix, 2015)", "test": "chemical genetic growth profiling, strain panel (AID 1159580);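 also: tested at 20 µM; growth read once vehicle control cultures reached saturation at 30 °C; 1 = growth at the plate median or of vehicle wells; lower values mean less growth of the strain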", "settings": "S. cerevisiae deletion strains, growth OD", "key": {"[1]": {"settings": "locus YAL013W, strain DEP1, hits give low values"}, "[2]": {"settings": "locus YBR229C, strain ROT2, hits give low values"}, "[3]": {"settings": "locus YDL101C, strain DUN1, hits give low values"}, "[4]": {"settings": "locus YDR150W, strain NUM1, hits give low values"}, "[5]": {"settings": "locus YEL061C, strain CIN8, hits give low values"}, "[6]": {"settings": "locus YGR078C, strain PAC10, hits give low values"}, "[7]": {"settings": "locus YHR030C, strain SLT2, hits give low values"}, "[8]": {"settings": "locus YHR087W, strain rtc3, hits give low values"}, "[9]": {"settings": "locus YJR043C, strain POL32, hits give low values"}, "[10]": {"settings": "locus YJR075W, strain HOC1, hits give low values"}, "[11]": {"settings": "locus YKL190W, strain CNB1, hits give low values"}, "[12]": {"settings": "locus YLR039C, strain RIC1, hits give low values"}, "[13]": {"settings": "locus YLR058C, strain SHM2 (second series), hits give low values"}, "[14]": {"settings": "locus YLR085C, strain ARP6, hits give low values"}, "[15]": {"settings": "locus YLR262C, strain YPT6, hits give low values"}, "[16]": {"settings": "locus YML094W, strain GIM5, hits give low values"}, "[17]": {"settings": "locus YMR219W, strain ESC1, hits give low values"}, "[18]": {"settings": "locus YNL153C, strain GIM3, hits give low values"}, "[19]": {"settings": "locus YNL298W, strain CLA4 (second series), hits give low values"}, "[20]": {"settings": "locus YNL322C, strain KRE1, hits give low values"}, "[21]": {"settings": "locus YNR030W, strain Alg12, hits give low values"}, "[22]": {"settings": "locus YPL055C, strain LGE1, hits give low values"}, "[23]": {"settings": "locus YPL241C, strain CIN2, hits give low values"}, "[24]": {"settings": "locus YPR135W, strain CTF4, hits give low values"}}, "note": "The campaign covered roughly 5,500 compounds. About 2,000 (36%) were called active. Inconclusive results (about 18%) are left out. The list shows a part of the results. A number with no mark means an inactive call. Rule as the data show it: active = normalized growth mostly below about 0.91 (no sharp cut-off); inconclusive = no clear call, values can overlap the other calls; inactive = mostly above about 0.92.", "data": [{"smiles": "Cc1ccc(N=Nc2c(C)[nH]n(C)c2=O)cc1", "values": [{"measurement": "normalized growth", "setting": "[1]", "result": "0.931 (active)"}, {"measurement": "normalized growth", "setting": "[2]", "result": "0.921 (active)"}, {"measurement": "normalized growth", "setting": "[3]", "result": 0.918}, {"measurement": "normalized growth", "setting": "locus YDL134C, strain PPH21, hits give low values", "result": "0.886 (active)"}, {"measurement": "normalized growth", "setting": "[4]", "result": 0.92}, {"measurement": "normalized growth", "setting": "[5]", "result": "0.839 (active)"}, {"measurement": "normalized growth", "setting": "[6]", "result": 0.959}, {"measurement": "normalized growth", "setting": "[7]", "result": "0.433 (active)"}, {"measurement": "normalized growth", "setting": "[8]", "result": 0.974}, {"measurement": "normalized growth", "setting": "[9]", "result": "0.896 (active)"}, {"measurement": "normalized growth", "setting": "[10]", "result": 0.969}, {"measurement": "normalized growth", "setting": "[11]", "result": 0.946}, {"measurement": "normalized growth", "setting": "[12]", "result": "0.332 (active)"}, {"measurement": "normalized growth", "setting": "[13]", "result": 0.955}, {"measurement": "normalized growth", "setting": "[14]", "result": "0.407 (active)"}, {"measurement": "normalized growth", "setting": "[15]", "result": "0.352 (active)"}, {"measurement": "normalized growth", "setting": "[16]", "result": "0.822 (active)"}, {"measurement": "normalized growth", "setting": "[17]", "result": 0.964}, {"measurement": "normalized growth", "setting": "[18]", "result": 0.945}, {"measurement": "normalized growth", "setting": "[19]", "result": 0.87}, {"measurement": "normalized growth", "setting": "[20]", "result": 0.991}, {"measurement": "normalized growth", "setting": "[21]", "result": 0.897}, {"measurement": "normalized growth", "setting": "[22]", "result": 0.847}, {"measurement": "normalized growth", "setting": "[23]", "result": "0.82 (active)"}, {"measurement": "normalized growth", "setting": "[24]", "result": "0.431 (active)"}]}, {"smiles": "Cc1[nH]n(C)c(=O)c1N=Nc1ccc(Cl)cc1", "values": [{"measurement": "normalized growth", "setting": "[1]", "result": "0.892 (active)"}, {"measurement": "normalized growth", "setting": "[2]", "result": "0.886 (active)"}, {"measurement": "normalized growth", "setting": "locus YCL061C, strain MRC1, hits give low values", "result": "0.864 (active)"}, {"measurement": "normalized growth", "setting": "[3]", "result": "0.82 (active)"}, {"measurement": "normalized growth", "setting": "[4]", "result": 0.835}, {"measurement": "normalized growth", "setting": "[5]", "result": "0.598 (active)"}, {"measurement": "normalized growth", "setting": "[6]", "result": "0.906 (active)"}, {"measurement": "normalized growth", "setting": "locus YGR229C, strain SMI1, hits give low values", "result": 0.979}, {"measurement": "normalized growth", "setting": "[7]", "result": "0.143 (active)"}, {"measurement": "normalized growth", "setting": "[8]", "result": 0.926}, {"measurement": "normalized growth", "setting": "locus YJL187C, strain SWE1, hits give low values", "result": "0.875 (active)"}, {"measurement": "normalized growth", "setting": "[9]", "result": 0.945}, {"measurement": "normalized growth", "setting": "[10]", "result": 0.912}, {"measurement": "normalized growth", "setting": "[11]", "result": "0.915 (active)"}, {"measurement": "normalized growth", "setting": "[12]", "result": "0.342 (active)"}, {"measurement": "normalized growth", "setting": "[13]", "result": "0.912 (active)"}, {"measurement": "normalized growth", "setting": "[14]", "result": "0.115 (active)"}, {"measurement": "normalized growth", "setting": "[15]", "result": "0.393 (active)"}, {"measurement": "normalized growth", "setting": "[16]", "result": "0.764 (active)"}, {"measurement": "normalized growth", "setting": "[17]", "result": "0.924 (active)"}, {"measurement": "normalized growth", "setting": "locus YNL128W, strain TEP1, hits give low values", "result": 0.965}, {"measurement": "normalized growth", "setting": "[18]", "result": "0.894 (active)"}, {"measurement": "normalized growth", "setting": "[19]", "result": "0.689 (active)"}, {"measurement": "normalized growth", "setting": "[20]", "result": 0.96}, {"measurement": "normalized growth", "setting": "[21]", "result": "0.881 (active)"}, {"measurement": "normalized growth", "setting": "[22]", "result": 0.78}, {"measurement": "normalized growth", "setting": "[23]", "result": "0.753 (active)"}, {"measurement": "normalized growth", "setting": "[24]", "result": "0.242 (active)"}]}]}
